A number with no mark means an inactive call. How the calls were made is not given here.
Potency means the concentration at half of the fitted maximal effect.

The assay relates to HIV-1 nucleocapsid protein NCp7 (binding to TG oligonucleotide). As to the kind of experiment: HIV Nucleocapsid (AID 346).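 Further: potency is for inhibitors that block NC binding and lower polarization.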 The settings on record: HIV-1 NC / fluorescein-TGTGTGTG probe, fluorescence polarization. The procedure, abridged: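 HIV-1 NC (100 nM) binding to fluorescein-labelled ssDNA TG4xF (10 nM) in Hepes pH 7.5, 250mM NaCl, 1uM ZnCl2, TCEP and 2-mercaptoethanol; compounds pin-transferred, 1 hr room temperature, fluorescence polarization read on CCD imager.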
For the compound `CC(=O)NCCNc1ncnc2ccc(-c3ccccc3C(F)(F)F)cc12`, the Potency is > 20 µM.

For `COCCn1c(=O)c(-c2cccs2)nc2cncnc21`, the Potency is > 20 µM. To `CN1CCN(c2ncc3nc(CCc4ccccc4)c(=O)n(CCC#N)c3n2)CC1` belongs > 20 µM.

With `FC(F)(F)c1ccccc1-c1nccc(NCCN2CCOCC2)n1`, the Potency was > 20 µM.

In the case of `COc1ccc(NC(=O)N2CC3(CCN(C(=O)c4ccncc4)CC3)C2)cc1`, the Potency was > 20 µM. On to `COCCn1c(=O)c(-c2cccs2)nc2cnc(Oc3cccc(Cl)c3)nc21`, for which the Potency was > 20 µM. On to `Cc1nc2cnc(N3CCN(C)CC3)nc2n(C)c1=O`, for which the Potency is > 20 µM. Take `CN(C)C(=O)c1ccc(-c2nccc(Nc3ccc(F)cc3)n2)cc1`: the Potency is > 20 µM. Regarding `COC(=O)N1CCC2(CCCN(C(c3ccccc3)c3ccccc3)C2)CC1`, the Potency was > 20 µM.

Turning to `COc1ccc2[nH]cc(CCNc3nc(-c4cccc(NS(C)(=O)=O)c4)nc4ccccc34)c2c1`, the Potency was > 20 µM.

For `COc1cccc(Cn2c(=O)c(-c3ccc(F)cc3)nc3cnc(N4CCNCC4)nc32)c1`, the Potency was > 20 µM. `O=C(c1csnn1)N1CCC[C@@]2(CCN(c3ncccn3)C2)C1`: the Potency is > 20 µM. Take `CN1CCN(c2ncncc2-c2cccnc2)CC1`: the Potency was > 20 µM.

In the case of `Cc1ccccc1-c1nc(NCc2cccnc2)c2ccccc2n1`, the Potency was > 20 µM. In the case of `CS(=O)(=O)Nc1cccc(-c2nccc(-n3ccnc3)n2)c1`, the Potency was > 20 µM. To `O=C(Nc1ccccc1)N1CCC2(CC1)CCN(C(=O)c1ccco1)CC2` belongs > 20 µM; to `CS(=O)(=O)Nc1cccc(-c2ccc3ncnc(NC4CCNCC4)c3c2)c1`, > 20 µM. In the case of `O=C(c1cnccn1)N1CCC2(CCCN(c3cccc(-c4ccccc4)c3)C2)CC1`, the Potency is > 20 µM. With `O=C(c1cc(C(F)(F)F)cc(C(F)(F)F)c1)N1CCC2(CC1)CN(c1ncccn1)C2`, the Potency was > 20 µM.

In the case of `O=C(c1csnn1)N1CCC2(CC1)CN(c1cccc(-c3ccccc3)c1)C2`, the Potency was > 20 µM. For `COc1cccc(Nc2ncc3ncc(=O)n(C4CC4)c3n2)c1`, the Potency is > 4 µM. To `O=c1cnc2cnc(Oc3cccc(Cl)c3)nc2n1C1CC1` belongs > 20 µM. For `CC(C)CN1CCC2(CC1)CCN(C(=O)c1csnn1)CC2`, the Potency is > 20 µM. For `COc1ccc2[nH]cc(CCNc3ccnc(-c4ccc(C(=O)N(C)C)cc4)n3)c2c1`, the Potency is > 20 µM. As to `CS(=O)(=O)N1CCC[C@@]2(CCN(c3ccccc3)C2)C1`, the Potency is > 20 µM. As for `COCC(=O)N1CCC[C@@]2(CCN(C(=O)Nc3ccc(OC)cc3)C2)C1`, the Potency is > 20 µM. The same measure for `O=C(Nc1cccc(F)c1)N1CC[C@@]2(CCCN(C(=O)c3ccncc3)C2)C1`: > 20 µM. With `COc1ccc(CNc2cc(-c3cccnc3)ncn2)c(OC)c1`, the Potency is > 20 µM. With `COc1ccc(CNc2nc(-c3ccc(N(C)C)cc3)nc3ccccc23)c(OC)c1`, the Potency is > 20 µM. `CN(C)C(=O)c1ccc(-c2cc(NCc3cccnc3)ncn2)cc1`: the Potency was > 20 µM.

`Cn1c(=O)c(-c2cc(F)cc(F)c2)nc2cnc(Oc3ccccc3)nc21`: the Potency was > 20 µM. Consider `CN(C)c1ccc(-c2nc(NCCN3CCOCC3)c3ccccc3n2)cc1`, for which the Potency was > 20 µM.

Take `Cc1noc(C)c1C(=O)N1CCC2(CC1)CCN(C(c1ccccc1)c1ccccc1)CC2`: the Potency is > 20 µM. The same measure for `CC(=O)NCCNc1nc(-c2ccccc2Cl)nc2ccccc12`: > 20 µM; for `Cc1noc(C)c1C(=O)N1CCC[C@@]2(CCN(Cc3cc(C(F)(F)F)cc(C(F)(F)F)c3)C2)C1`: > 20 µM. On to `COc1ccccc1CN1CCCC2(CCN(C(=O)c3cc(C(F)(F)F)cc(C(F)(F)F)c3)CC2)C1`, for which the Potency is > 20 µM. On to `COCCn1c(=O)c(-c2cccs2)nc2cnc(OC)nc21`, for which the Potency was > 20 µM.

On to `O=C(c1ccco1)N1CCC2(CCN(Cc3cc(C(F)(F)F)cc(C(F)(F)F)c3)CC2)CC1`, for which the Potency was > 20 µM.

In the case of `COCCn1c(=O)c(CCc2ccccc2)nc2cnc(OCc3ccccc3)nc21`, the Potency was > 20 µM. Consider `CN(C)c1ccnc(-c2cccc(NS(C)(=O)=O)c2)n1`, for which the Potency is > 20 µM.

Values taken from PubChem BioAssay (NCATS).
